Measured values from PubChem BioAssay (EPA / NIEHS).
Records with an inconclusive call do not appear. Active and inactive are the calls of the source. How the source made its calls: active means hit-call score of the fitted dose curve at least 0.9, where 1 is the maximum; inconclusive means response in the unintended direction; inactive means score below 0.9.

Assays:
[1] = read-out: Cytochrome P450 2C9 (Homo sapiens) (UniProt P11712); assay: CLD_CYP2C9_24hr: CellzDirect (CLD) Gene Expression Assay for xenobiotic metabolism (CYP2C9) at 24 hours (AID 2283688);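 on AC50: potency for induction meaning a rise in CYP2C9 mRNA over DMSO vehicle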
Outline: (§1)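 Primary human hepatocytes from two donor preparations, dosed daily for two days at multiple concentrations; vehicle 0.2% DMSO. CYP2C9 mRNA induction at 24 h measured by qNPA chemiluminescence relative to DMSO; cytotoxicity annotated from morphology.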

[2] = read-out: xenobiotic metabolism (CYP2C9), CYP2C9 (gene 1559); assay: CLD_CYP2C9_24hr: CellzDirect (CLD) Gene Expression Assay for xenobiotic metabolism (CYP1A2) at 24 hours (AID 2283688);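 on AC50: potency for induction meaning a rise in CYP2C9 mRNA over DMSO vehicle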
Outline: as §1

[3] = read-out: xenobiotic metabolism (CYP1A2), CYP1A2 (gene 1544); assay: CLD_CYP1A2_24hr: CellzDirect (CLD) Gene Expression Assay for xenobiotic metabolism (CYP1A2) at 24 hours (AID 2283683)
Outline: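 Primary human hepatocytes from two donor preparations dosed daily with multiple concentrations of chemical, 0.2% DMSO vehicle. CYP1A2 mRNA at 24 h quantified by qNPA chemiluminescence; gain of signal analyzed relative to DMSO. Cytotoxicity flagged by phase-contrast morphology.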

[4] = read-out: Cytochrome P450 3A4 (Homo sapiens) (UniProt P08684); assay: CLD_CYP3A4_24hr: CellzDirect (CLD) Gene Expression Assay for xenobiotic metabolism (CYP3A4) at 24 hours (AID 2283689)
Outline: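 Primary human hepatocytes from two donors dosed daily with fresh compound for two days, 0.2% DMSO vehicle. CYP3A4 mRNA at 24 hr by qNPA chemiluminescence; gain-of-signal fit versus DMSO, cytotoxicity flagged by morphology.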

[5] = read-out: Glyceraldehyde-3-phosphate dehydrogenase (Homo sapiens) (UniProt P04406); assay: CLD_GAPDH_6hr: CellzDirect (CLD) Gene Expression Assay for Baseline Control (Glyceraldehyde 3-phosphate dehydrogenase) at 6 hours (AID 2283681);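 further: active means increased signal relative to DMSO vehicle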
Outline: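 Primary human hepatocytes from two donor preparations, dosed at multiple concentrations with 0.2% DMSO vehicle; GAPDH mRNA measured 6 h after dosing by chemiluminescent quantitative nuclease protection assay (qNPA) on denatured lysates. Serves as background control; cytotoxicity annotated by morphology.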

[6] = read-out: HMG-CoA synthase (HMGCS2), HMGCS2 (gene 3158); assay: CLD_HMGCS2_24hr: CellzDirect (CLD) Gene Expression Assay for HMG-CoA synthase (HMGCS2) at 24 hours (AID 2283691)
Outline: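 Primary human hepatocytes from two donor preparations, dosed daily with fresh solutions; vehicle 0.2% DMSO, 24 h harvest. HMGCS2 mRNA quantified by qNPA with S1 nuclease digestion and chemiluminescence; gain fitted versus DMSO, cytotoxicity annotated by morphology.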

[7] = read-out: HMG-CoA synthase (HMGCS2), HMGCS2 (gene 3158); assay: CLD_HMGCS2_6hr: CellzDirect (CLD) Gene Expression Assay for HMG-CoA synthase (HMGCS2) at 6 hours (AID 2283682);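 further: actives raise HMGCS2 transcript above the 0.2% DMSO vehicle baseline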
Outline: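 Primary human hepatocytes dosed daily with fresh chemical, 0.2% DMSO vehicle; HMGCS2 mRNA measured at 6 h by qNPA chemiluminescence. Gain of signal fitted against DMSO; cytotoxicity flagged from phase-contrast morphology.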

[8] = read-out: Cytochrome P450 2B6 (Homo sapiens) (UniProt P20813); assay: CLD_CYP2B6_24hr: CellzDirect (CLD) Gene Expression Assay for xenobiotic metabolism (CYP2B6) at 24 hours (AID 2283686)
Outline: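 Primary human hepatocytes dosed daily for two days with fresh solutions, harvested at 24 hours; mRNA induction quantified by qNPA chemiluminescence, gain of signal vs 0.2% DMSO vehicle. Cytotoxicity annotated from phase-contrast morphology.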

[9] = read-out: Broad substrate specificity ATP-binding cassette transporter ABCG2 (Homo sapiens) (UniProt Q9UNQ0); assay: CLD_ABCG2_24hr: CellzDirect (CLD) Gene Expression Assay for ABC Transporter (ABCG2) at 24 hours (AID 2283685)
Outline: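 Primary human hepatocytes were dosed daily with ToxCast chemicals at multiple concentrations (vehicle 0.2% DMSO). ABCG2 mRNA was measured at 24 h by qNPA chemiluminescence; induction was scored as gain of signal versus DMSO.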

[10] = read-out: ABC Transporter (ABCB1), ABCB1 (gene 5243); assay: CLD_ABCB1_24hr: CellzDirect (CLD) Gene Expression Assay for ABC Transporter (ABCB1) at 24 hours (AID 2283684);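 on AC50: potency for increase in ABCB1 mRNA relative to DMSO vehicle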
Outline: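 Primary human hepatocytes, two donor preparations, dosed daily with fresh solutions; vehicle 0.2% DMSO; harvested at 24 h. ABCB1 mRNA measured by quantitative nuclease protection assay (chemiluminescence); morphology-based cytotoxicity annotated.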

Cytochrome P450 3A4 (Homo sapiens), sequence (P08684 whole entry, looked up): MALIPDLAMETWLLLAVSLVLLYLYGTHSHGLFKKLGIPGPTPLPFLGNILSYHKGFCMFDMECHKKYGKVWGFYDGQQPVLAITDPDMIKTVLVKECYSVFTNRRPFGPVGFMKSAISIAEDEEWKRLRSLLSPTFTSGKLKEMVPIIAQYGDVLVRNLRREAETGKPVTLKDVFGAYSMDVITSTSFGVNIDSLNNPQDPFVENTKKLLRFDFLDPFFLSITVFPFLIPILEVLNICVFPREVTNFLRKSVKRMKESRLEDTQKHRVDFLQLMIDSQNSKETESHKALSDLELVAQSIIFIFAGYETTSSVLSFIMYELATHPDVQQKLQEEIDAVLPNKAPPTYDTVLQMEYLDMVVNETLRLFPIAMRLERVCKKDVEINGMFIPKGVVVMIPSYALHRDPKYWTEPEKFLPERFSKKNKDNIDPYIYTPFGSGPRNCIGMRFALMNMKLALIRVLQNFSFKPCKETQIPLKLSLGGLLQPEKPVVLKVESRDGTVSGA
Broad substrate specificity ATP-binding cassette transporter ABCG2 (Homo sapiens), sequence (Q9UNQ0 whole entry, looked up): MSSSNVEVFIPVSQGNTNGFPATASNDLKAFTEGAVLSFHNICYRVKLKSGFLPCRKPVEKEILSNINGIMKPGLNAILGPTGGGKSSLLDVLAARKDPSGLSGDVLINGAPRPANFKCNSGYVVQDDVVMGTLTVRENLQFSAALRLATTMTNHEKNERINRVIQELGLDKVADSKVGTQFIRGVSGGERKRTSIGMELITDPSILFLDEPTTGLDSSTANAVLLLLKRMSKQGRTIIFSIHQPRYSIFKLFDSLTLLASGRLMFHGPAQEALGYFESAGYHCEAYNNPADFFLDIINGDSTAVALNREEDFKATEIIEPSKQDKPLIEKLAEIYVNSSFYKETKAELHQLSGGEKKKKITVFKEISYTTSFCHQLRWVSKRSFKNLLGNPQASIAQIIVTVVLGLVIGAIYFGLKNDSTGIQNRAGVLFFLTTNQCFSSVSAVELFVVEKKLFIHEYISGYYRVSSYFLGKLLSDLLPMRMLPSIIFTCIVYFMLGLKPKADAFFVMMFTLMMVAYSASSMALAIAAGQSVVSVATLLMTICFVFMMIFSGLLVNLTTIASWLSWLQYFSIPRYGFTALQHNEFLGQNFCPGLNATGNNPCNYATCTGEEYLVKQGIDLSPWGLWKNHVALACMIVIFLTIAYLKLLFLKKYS
Glyceraldehyde-3-phosphate dehydrogenase (Homo sapiens), sequence (P04406 whole entry, looked up): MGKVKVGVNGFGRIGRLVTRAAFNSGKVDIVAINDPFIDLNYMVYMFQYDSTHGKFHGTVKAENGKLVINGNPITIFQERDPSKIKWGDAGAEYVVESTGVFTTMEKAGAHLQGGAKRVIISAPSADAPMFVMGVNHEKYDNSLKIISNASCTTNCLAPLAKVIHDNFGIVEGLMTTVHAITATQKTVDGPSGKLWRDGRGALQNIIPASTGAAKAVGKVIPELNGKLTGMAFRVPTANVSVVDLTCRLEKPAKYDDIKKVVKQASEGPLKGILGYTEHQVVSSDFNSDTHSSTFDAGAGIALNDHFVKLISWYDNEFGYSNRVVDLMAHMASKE

SMILES: O=C(O)c1c(Cl)ccc2cc(Cl)cnc12
- outcome [1]: inactive

SMILES: CC(C)NC(=O)N1CC(=O)N(c2cc(Cl)cc(Cl)c2)C1=O
- outcome [1]: inactive

SMILES: CS(=O)(=O)c1ccc(C(=O)C2C(=O)CCCC2=O)c([N+](=O)[O-])c1
- AC50 [2]: 0.305 nM (active)

SMILES: COC(=O)c1c(C(F)F)nc(C(F)(F)F)c(C2=NCCS2)c1CC(C)C
- AC50 [3]: 9.96 µM (active)
- outcome [4]: inactive

SMILES: COCc1cnc(C2=NC(C)(C(C)C)C(=O)N2)c(C(=O)O)c1 (stereo not drawn)
- outcome [5]: inactive
- outcome [4]: inactive
- outcome [6]: inactive

SMILES: N#Cc1c[nH]cc1-c1cccc2c1OC(F)(F)O2
- outcome [7]: inactive
- AC50 [3]: 1.56 µM (active)
- AC50 [8]: 3.97 µM (active)
- AC50 [4]: 4.26 µM (active)

SMILES: Cc1nc(N(C)C)nc(OC(=O)N(C)C)c1C
- AC50 [3]: 3.66 µM (active)
- outcome [9]: inactive
- AC50 [8]: 4.29 µM (active)
- AC50 [4]: 20 µM (active)
- outcome [6]: inactive

SMILES: COC(=O)NC(=S)Nc1ccccc1NC(=S)NC(=O)OC
- outcome [7]: inactive
- AC50 [3]: 12.2 µM (active)
- AC50 [8]: 7.45 µM (active)
- AC50 [4]: 3.97 µM (active)

SMILES: COCC(C)N(C(=O)CCl)c1c(C)csc1C (stereo not drawn)
- outcome [5]: inactive
- outcome [10]: inactive

SMILES: COc1cc(OC)nc(NC(=O)NS(=O)(=O)c2ncccc2OCC(F)(F)F)n1
- outcome [7]: inactive
- outcome [3]: inactive
- outcome [4]: inactive

SMILES: Nc1c(Cl)c(F)nc(OCC(=O)O)c1Cl
- outcome [5]: inactive
- outcome [8]: inactive
- outcome [4]: inactive

SMILES: CCCN(CC)CC1COC2(CCC(C(C)(C)C)CC2)O1 (stereo not drawn)
- outcome [7]: inactive
- AC50 [3]: 0.583 µM (active)
- AC50 [4]: 4.82 µM (active)
- AC50 [6]: 74.2 nM (active)

SMILES: Nc1cnn(-c2ccccc2)c(=O)c1Cl
- outcome [7]: inactive
- AC50 [3]: 5.8 µM (active)

SMILES: CCOC(=O)C(C)OC(=O)c1cc(Oc2ccc(C(F)(F)F)cc2Cl)ccc1[N+](=O)[O-] (stereo not drawn)
- AC50 [7]: 24.1 nM (active)
- AC50 [3]: 4.61 µM (active)
- AC50 [8]: 10.3 µM (active)
- AC50 [4]: 3.19 µM (active)
- AC50 [6]: 310 nM (active)

SMILES: CCC(C)n1c(=O)[nH]c(C)c(Br)c1=O (stereo not drawn)
- outcome [7]: inactive
- AC50 [3]: 7.45 µM (active)
- AC50 [8]: 1.56 µM (active)
- outcome [4]: inactive

SMILES: CC(C)N1C(=O)N(c2ccccc2)CSC1=NC(C)(C)C
- outcome [3]: inactive
- outcome [10]: inactive
- outcome [9]: inactive
- outcome [1]: inactive
- AC50 [4]: 20 µM (active)

SMILES: COC(=O)NS(=O)(=O)c1ccc(N)cc1
- outcome [7]: inactive
- outcome [3]: inactive
- outcome [4]: inactive
- outcome [6]: inactive

SMILES: CCN(CC)c1nc(C)cc(OP(=S)(OC)OC)n1
- outcome [7]: inactive
- AC50 [3]: 3.97 µM (active)
- AC50 [4]: 3.81 µM (active)

SMILES: CCSC(=O)N1CCCCCC1
- outcome [7]: inactive
- outcome [3]: inactive
- AC50 [4]: 0.0865 µM (active)

SMILES: CC1(C)CCC(=Cc2ccc(Cl)cc2)C1(O)Cn1cncn1 (stereo not drawn)
- AC50 [3]: 3.47 µM (active)
- AC50 [8]: 3.58 µM (active)
- outcome [4]: inactive

SMILES: O=C(Nc1ccccc1-c1ccc(Cl)cc1)c1cccnc1Cl
- outcome [7]: inactive
- AC50 [3]: 6.74 µM (active)
- AC50 [8]: 0.427 µM (active)

SMILES: COCC(=O)N(c1c(C)cccc1C)C(C)C(=O)OC (stereo not drawn)
- outcome [7]: inactive
- AC50 [8]: 4.09 µM (active)

SMILES: CCN(CC)C(=O)C(C)Oc1cccc2ccccc12 (stereo not drawn)
- AC50 [3]: 8.79 µM (active)
- outcome [8]: inactive
- outcome [4]: inactive

SMILES: CC1(C)C(C=C(Cl)Cl)C1C(=O)OC(C#N)c1cccc(Oc2ccccc2)c1 (stereo not drawn)
- outcome [7]: inactive
- AC50 [3]: 11 µM (active)
- outcome [10]: inactive
- outcome [1]: inactive

SMILES: N#Cc1c(Cl)cccc1Cl
- outcome [5]: inactive
- outcome [1]: inactive
- outcome [4]: inactive

SMILES: Cc1cc(C)nc(Nc2ccccc2)n1
- AC50 [3]: 5.77 µM (active)
- AC50 [8]: 1.9 µM (active)
- AC50 [4]: 1.78 µM (active)

SMILES: CCCC(=NOCC)C1=C(O)CC(CC(C)SCC)CC1=O (stereo not drawn)
- outcome [5]: inactive
- outcome [1]: inactive
- AC50 [4]: 32.9 µM (active)

SMILES: Cc1c(COC(=O)[C@@H]2[C@H](/C=C(\Cl)C(F)(F)F)C2(C)C)cccc1-c1ccccc1
- AC50 [3]: 32.2 µM (active)
- AC50 [4]: 6.84 µM (active)

SMILES: CC1(C)C(C(=O)OC(C#N)c2cccc(Oc3ccccc3)c2)C1(C)C (stereo not drawn)
- outcome [7]: inactive
- AC50 [3]: 20 µM (active)
- outcome [10]: inactive
- outcome [9]: inactive
- AC50 [4]: 13 µM (active)
- outcome [6]: inactive

SMILES: CC(C)Nc1nc(Cl)nc(NC(C)C)n1
- AC50 [3]: 7.72 µM (active)
- outcome [10]: inactive
- AC50 [4]: 6.2 µM (active)

SMILES: CNC(=O)Oc1cccc2ccccc12
- AC50 [3]: 2.83 µM (active)

SMILES: COc1cc(Cl)c(OC)cc1Cl
- outcome [3]: inactive
- AC50 [8]: 0.598 µM (active)
- outcome [4]: inactive

SMILES: CC(C)=CC1C(C(=O)OCc2coc(Cc3ccccc3)c2)C1(C)C (stereo not drawn)
- outcome [3]: inactive
- outcome [1]: inactive
- outcome [4]: inactive

SMILES: CCOc1nc(F)cc2nc(S(=O)(=O)Nc3c(Cl)cccc3Cl)nn12
- outcome [7]: inactive
- outcome [3]: inactive
- AC50 [4]: 2.93 µM (active)
- outcome [6]: inactive

SMILES: CCOP(=O)(OCC)Oc1nc(Cl)c(Cl)cc1Cl
- outcome [5]: inactive
- AC50 [3]: 3.42 µM (active)
- AC50 [4]: 3.97 µM (active)
- outcome [6]: inactive

SMILES: CCOP(=S)(OCC)Oc1nc(Cl)n(C(C)C)n1
- AC50 [3]: 0.975 µM (active)
- outcome [10]: inactive
- outcome [1]: inactive
- AC50 [4]: 0.677 µM (active)

SMILES: CCCCC(C#N)(Cn1cncn1)c1ccc(Cl)cc1 (stereo not drawn)
- AC50 [3]: 20 µM (active)
- outcome [9]: inactive
- AC50 [4]: 9.54 µM (active)

SMILES: CNC(=O)N(C)c1nnc(C(C)(C)C)s1
- outcome [3]: inactive
- outcome [4]: inactive

SMILES: CCCCC(O)(Cn1cncn1)c1ccc(Cl)cc1Cl (stereo not drawn)
- AC50 [3]: 1.9 µM (active)
- AC50 [10]: 31.9 µM (active)
- outcome [9]: inactive
- AC50 [8]: 1.9 µM (active)
- AC50 [4]: 1.13 µM (active)
